Unmarked numbers belong to inactive results. For some of these results: Measured potencies and affinities stand elsewhere. Active and inactive are the calls of the source. Unless noted, the rule behind the calls is not given here.

One may read the inhibition as the drop in the measured response relative to a control, in per cent.

Experiment [1] can be described thus: antimalarial activity against Dd2 strain (AID 2302;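 active = growth inhibition above 50% at the single 2 µM test dose, taken to imply half-maximal potency below 2 µM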;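 note: 0% = DMSO untreated growth and 100% = chloroquine plus artemisinin killed control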). Particulars: P. falciparum Dd2 in RBCs, LDH growth readout, 72 h; at 2 µM; active compounds read high.
Experiment [2] is described as follows: human hepatoma cell viability loss – ATP luminescence, cytotoxicity control for P. falciparum antimalarial project, primary screen (AID 2303;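 active = inhibition above 50%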;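 note: 0% = DMSO wells and 100% = digitonin-killed cells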). The following applies: HepG2 viability, 24-48 h, at 10 µM, active compounds read high.
Experiment [3] concerns the target L-lactate dehydrogenase (Plasmodium falciparum (isolate CDC / Honduras)) (UniProt Q27743). Kind of experiment: PfLDH activity inhibition – cell lysate, 3D7 strain, counter-screen for P. falciparum growth inhibition project (AID 2304).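 Note: 0% = vehicle and 100% = reference inhibitor.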 The following applies: P. falciparum 3D7 crude extract, LDH APAD/NBT absorbance; at 2 µM; active compounds read high. For orientation: Counterscreens check selectivity or assay interference.

Experiment [4] is described as follows: inhibition of 3D7 malaria parasite growth – strain 3D7 (AID 2306).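 Note: 0% = DMSO wells and 100% = chloroquine plus artemisinin control wells.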 Particulars: P. falciparum 3D7 erythrocytic growth, LDH absorbance, 72 h; at 2 µM; active compounds read high.
Experiment [5] addresses Calcium-dependent protein kinase 1 (Plasmodium falciparum (isolate 3D7)) (UniProt P62344). Kind of experiment: PfCDPK1 kinase inhibitors, biochemical, TCAMS library (AID 1159585; cut-off not given, nearly all actives have IC50 up to about 0.98 µM;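 note: inhibitors leave more ATP so luminescence rises with inhibition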). The following applies: recombinant PfCDPK1, Kinase-Glo ATP depletion luminescence. (Kinase-Glo measures the ATP left after a reaction by luminescence.)
Experiment [6] addresses Plasmodium falciparum protein kinase 6 (PK6, PF3D7_1337100) (UniProt Q8IDW1). The experiment can be described thus: PfPK6 kinase inhibitors, biochemical, TCAMS library (AID 1159586). Particulars: recombinant PfPK6, Kinase-Glo ATP depletion luminescence.
For experiment [7], the target named is Protein kinase 7 (PK7), Plasmodium falciparum 3D7 (PF3D7_0213400) (UniProt Q7YTF7). Kind of experiment: inhibition of Plasmodium PK7 catalytic activity – biochemical, TCAMS antimalarial set, Kinase-Glo luminescence (AID 1159587). The following applies: recombinant PfPK7, Kinase-Glo ATP depletion luminescence.
Sequence of Protein kinase 7 (PK7), Plasmodium falciparum 3D7 (PF3D7_0213400) (Q7YTF7 1-343): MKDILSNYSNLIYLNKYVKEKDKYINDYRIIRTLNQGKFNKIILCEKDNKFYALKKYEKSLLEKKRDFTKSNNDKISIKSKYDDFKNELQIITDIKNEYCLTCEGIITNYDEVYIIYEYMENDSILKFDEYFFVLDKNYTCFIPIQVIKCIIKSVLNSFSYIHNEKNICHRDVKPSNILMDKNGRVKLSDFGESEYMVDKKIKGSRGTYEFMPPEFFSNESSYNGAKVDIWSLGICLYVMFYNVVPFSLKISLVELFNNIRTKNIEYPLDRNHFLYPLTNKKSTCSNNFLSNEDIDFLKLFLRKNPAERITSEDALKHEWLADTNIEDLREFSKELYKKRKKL
Experiment [8] has as its target Calcium-dependent protein kinase 4 (Plasmodium falciparum (isolate 3D7)) (UniProt Q8IBS5). Kind of experiment: PfCDPK4 kinase inhibitors, biochemical, TCAMS library (AID 1159588; cut-off not given, nearly all actives have IC50 up to about 0.91 µM). Particulars: recombinant PfCDPK4, Kinase-Glo ATP depletion luminescence.

Sequence of L-lactate dehydrogenase (Plasmodium falciparum (isolate CDC / Honduras)) (Q27743 whole entry, looked up): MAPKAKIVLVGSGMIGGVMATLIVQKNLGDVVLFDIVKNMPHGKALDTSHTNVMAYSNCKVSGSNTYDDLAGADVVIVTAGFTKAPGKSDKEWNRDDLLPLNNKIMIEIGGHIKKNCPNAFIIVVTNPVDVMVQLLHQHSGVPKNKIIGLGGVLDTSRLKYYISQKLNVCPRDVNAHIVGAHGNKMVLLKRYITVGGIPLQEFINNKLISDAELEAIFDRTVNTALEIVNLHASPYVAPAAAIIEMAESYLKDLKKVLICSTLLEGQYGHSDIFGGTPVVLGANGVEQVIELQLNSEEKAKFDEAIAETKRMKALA
Sequence of Plasmodium falciparum protein kinase 6 (PK6, PF3D7_1337100) (Q8IDW1 1-305): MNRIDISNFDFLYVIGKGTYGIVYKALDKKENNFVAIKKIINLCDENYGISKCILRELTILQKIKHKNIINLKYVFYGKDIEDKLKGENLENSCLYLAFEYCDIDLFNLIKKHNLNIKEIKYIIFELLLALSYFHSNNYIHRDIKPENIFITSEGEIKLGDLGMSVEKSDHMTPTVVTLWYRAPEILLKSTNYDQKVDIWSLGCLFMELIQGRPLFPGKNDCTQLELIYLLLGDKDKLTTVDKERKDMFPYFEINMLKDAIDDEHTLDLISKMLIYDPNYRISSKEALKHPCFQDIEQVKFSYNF
Sequence of Calcium-dependent protein kinase 4 (Plasmodium falciparum (isolate 3D7)) (Q8IBS5 whole entry, looked up): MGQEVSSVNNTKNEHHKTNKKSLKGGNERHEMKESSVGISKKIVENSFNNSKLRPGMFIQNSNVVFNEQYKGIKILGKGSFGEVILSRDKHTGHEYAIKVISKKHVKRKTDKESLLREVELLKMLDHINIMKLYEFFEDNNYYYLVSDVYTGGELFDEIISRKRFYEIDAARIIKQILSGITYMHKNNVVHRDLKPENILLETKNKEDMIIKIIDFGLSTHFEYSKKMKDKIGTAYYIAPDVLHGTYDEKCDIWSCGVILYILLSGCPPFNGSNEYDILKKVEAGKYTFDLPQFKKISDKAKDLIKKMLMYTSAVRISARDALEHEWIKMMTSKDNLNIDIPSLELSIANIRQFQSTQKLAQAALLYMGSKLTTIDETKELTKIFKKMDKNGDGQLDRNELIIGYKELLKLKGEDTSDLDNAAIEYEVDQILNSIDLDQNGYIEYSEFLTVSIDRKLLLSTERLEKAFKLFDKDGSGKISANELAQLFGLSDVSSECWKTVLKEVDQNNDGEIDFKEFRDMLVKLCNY
Sequence of Calcium-dependent protein kinase 1 (Plasmodium falciparum (isolate 3D7)) (P62344 whole entry, looked up): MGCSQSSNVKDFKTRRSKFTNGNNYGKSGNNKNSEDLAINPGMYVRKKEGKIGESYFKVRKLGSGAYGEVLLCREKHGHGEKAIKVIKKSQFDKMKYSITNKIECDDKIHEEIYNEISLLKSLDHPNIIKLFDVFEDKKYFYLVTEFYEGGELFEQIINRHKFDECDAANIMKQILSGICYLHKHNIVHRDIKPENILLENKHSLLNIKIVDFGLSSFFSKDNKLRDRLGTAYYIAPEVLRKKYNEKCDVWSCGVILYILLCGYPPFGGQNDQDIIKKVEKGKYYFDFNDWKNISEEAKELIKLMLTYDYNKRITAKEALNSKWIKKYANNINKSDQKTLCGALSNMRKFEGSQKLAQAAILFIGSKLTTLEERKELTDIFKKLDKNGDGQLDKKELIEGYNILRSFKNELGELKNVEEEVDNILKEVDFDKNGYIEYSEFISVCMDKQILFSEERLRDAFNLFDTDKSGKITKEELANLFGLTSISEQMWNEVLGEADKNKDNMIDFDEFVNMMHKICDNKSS

For the molecule `CC(C)C[C@H](NC(=O)c1ccc(OCCN2CCOCC2)cc1)C(=O)N[C@H](/C=N/N1CC(=O)NC1=O)CCc1ccccc1`, the growth inhibition in experiment [1] was 67% (active); in experiment [4] it was 88% (active). In addition, the figures for the inhibition in experiment [2] and in experiment [3] were 10% and 0%, respectively. The result in experiment [5], in experiment [6], in experiment [7] and in experiment [8] was inactive.

As to `Cc1ccc(C)c2sc(N3CCN(C(=O)c4ccc([N+](=O)[O-])o4)CC3)nc12`, the figures for the growth inhibition in experiment [1] and in experiment [4] were 89% (active) and 96% (active), respectively. Also, the values for the inhibition in experiment [2] and in experiment [3] were -2% and 2%, respectively. Further, the result in experiment [5], in experiment [6], in experiment [7] and in experiment [8] was inactive.

On to `COC(=O)C(C)(C)Cc1c(SC(C)(C)C)c2cc(C(C)C)ccc2n1Cc1ccc(Cl)cc1`, for which the growth inhibition in experiment [1] and in experiment [4] was 96% (active) throughout. Besides, the results for the inhibition in experiment [2] and in experiment [3] were -9% and 0%, respectively. The outcome in experiment [5], in experiment [6], in experiment [7] and in experiment [8] was inactive.

In the case of `COc1ccccc1CCNc1nc(C)cc(N[C@@H](Cc2ccccc2)C(=O)Nc2ccccc2)n1`, the growth inhibition in experiment [1] is 86% (active); in experiment [4], 101% (active). The inhibition was 30% in experiment [2] and 0% in experiment [3]. In addition, the result in experiment [5], in experiment [6], in experiment [7] and in experiment [8] was inactive.

In the case of `c1ccc(CNc2nc(NCCc3cnc[nH]3)nc(N3CCCC4CCCCC43)n2)cc1` (stereo not given), the growth inhibition was 100% (active) in experiment [1] and 98% (active) in experiment [4]. The inhibition in experiment [2] is -6%; in experiment [3] it was -3%. The result in experiment [5], in experiment [6], in experiment [7] and in experiment [8] was inactive.

`Cc1nnsc1C(=O)Nc1cccc(-c2cccc(-c3nc4ccc(C(F)(F)F)cc4[nH]3)c2)c1`: the figures for the growth inhibition in experiment [1] and in experiment [4] were 100% (active) and 101% (active), respectively. Moreover, the values for the inhibition in experiment [2] and in experiment [3] were 70% (active) and 1%, respectively. The result in experiment [5], in experiment [6], in experiment [7] and in experiment [8] was inactive.

As to `Oc1ccc(-c2cncc(NCc3ccc(F)c(F)c3)c2)cc1`, the growth inhibition is 80% (active) in experiment [1] and 95% (active) in experiment [4]. In addition, the inhibition in experiment [2] was -14%; in experiment [3], -3%. Besides, the outcome in experiment [5], in experiment [6], in experiment [7] and in experiment [8] was inactive.

Regarding `CN(C)CCN1CCN(Cc2ccc(-c3cccc(-c4nc5ccccc5[nH]4)c3)cc2)CC1`, the growth inhibition in experiment [1] was 100% (active); in experiment [4] it was 102% (active). Further, the inhibition in experiment [2] was 25%; in experiment [3] it was -7%. For the same molecule, the result in experiment [5], in experiment [6], in experiment [7] and in experiment [8] was inactive.

Consider `O=C(Nc1ccc(CN2CCOCC2)cc1)c1ccc(-c2cc(Cl)ccc2Cl)o1`, for which the growth inhibition in experiment [1] was 13%; in experiment [4], 101% (active). The inhibition in experiment [2] was 5%; in experiment [3] it was -1%. The result in experiment [5], in experiment [6], in experiment [7] and in experiment [8] was inactive.

Turning to `CN(C)C(=O)CC(=O)NCc1cccc(Cl)c1`, the figures for the growth inhibition in experiment [1] and in experiment [4] were 3% and 99% (active), respectively. The inhibition in experiment [2] is 4%; in experiment [3], 3%. Further, the outcome in experiment [5], in experiment [6], in experiment [7] and in experiment [8] was inactive.

With `O=C(Nc1ccccc1)Nc1cccc(-c2cc(CNCCc3ccccc3)sc2-c2ccncc2)c1`, the results for the growth inhibition in experiment [1] and in experiment [4] were 84% (active) and 100% (active), respectively. Also, the inhibition in experiment [2] was 14%; in experiment [3] it was 7%. In addition, the outcome in experiment [5], in experiment [6], in experiment [7] and in experiment [8] was inactive.

Take `CC(=O)N1c2ccccc2C(C)=CC1(C)C`: the growth inhibition was 11% in experiment [1] and 97% (active) in experiment [4]. For the same molecule, the inhibition in experiment [2] was 3%; in experiment [3] it was 1%. Moreover, the result in experiment [5], in experiment [6], in experiment [7] and in experiment [8] was inactive.

As to `Fc1ccc2c(NN=CC=Cc3ccccc3)ccnc2c1`, the growth inhibition in experiment [1] was 98% (active); in experiment [4] it was 101% (active). The inhibition in experiment [2] is -2%; in experiment [3] it was -3%. For the same molecule, the outcome in experiment [5], in experiment [6], in experiment [7] and in experiment [8] was inactive.

In the case of `COC(=O)c1cccc(OCCNC2CCN(C[C@H](O)c3ccnc4ccc(OC)cc34)CC2)c1`, the growth inhibition in experiment [1] was 96% (active); in experiment [4], 100% (active). Also, the inhibition in experiment [2] was -7%; in experiment [3], -10%. Further, the result in experiment [5], in experiment [6], in experiment [7] and in experiment [8] was inactive.

For `CC1CCCN(Cc2cc(Cl)cc(Cl)c2O)C1` (stereo not given), the figures for the growth inhibition in experiment [1] and in experiment [4] were 77% (active) and 89% (active), respectively. Further, the inhibition in experiment [2] was 22%; in experiment [3], 5%. In addition, the result in experiment [5], in experiment [6], in experiment [7] and in experiment [8] was inactive.

As to `c1ccc(COc2ccc(Nc3ncnc4cnc(-c5ccc(CNc6cccnc6)o5)cc34)cc2)cc1`, the growth inhibition in experiment [1] is 19%; in experiment [4] it was 96% (active). The inhibition in experiment [2] is 2%; in experiment [3] it was 3%. The outcome in experiment [5], in experiment [6], in experiment [7] and in experiment [8] was inactive.

`CCCC(C)NC(=O)[C@H](CC1CCCCC1)NC(=O)c1ccc(O)c(-c2ccc(OC)cc2)c1` (stereo not given in full): the growth inhibition in experiment [1] is 37%; in experiment [4] it was 89% (active). Also, the inhibition was 3% in experiment [2] and 1% in experiment [3]. Besides, the outcome in experiment [5], in experiment [6], in experiment [7] and in experiment [8] was inactive.

Regarding `CC(CCNc1c2ccccc2nc2ccccc12)N1CCN(C)CC1` (stereo not given), the growth inhibition in experiment [1] is -2%; in experiment [4], 101% (active). Moreover, the inhibition in experiment [2] was 25%; in experiment [3], 5%. Moreover, the outcome in experiment [5], in experiment [6], in experiment [7] and in experiment [8] was inactive.

Regarding `c1cc(COc2ccc(C3=NCCN3)cc2)nc(COc2ccc(C3=NCCN3)cc2)c1`, the values for the growth inhibition in experiment [1] and in experiment [4] were 98% (active) and 100% (active), respectively. In addition, the results for the inhibition in experiment [2] and in experiment [3] were 8% and -2%, respectively. Further, the outcome in experiment [5], in experiment [6], in experiment [7] and in experiment [8] was inactive.

For the molecule `CCOc1cc(C(C)C)ccc1C1CCN(CCCCNC(=O)c2ccc(NC(=O)c3ccc(Cl)cc3)cc2)CC1`, the growth inhibition in experiment [1] is 98% (active); in experiment [4], 101% (active). Further, the inhibition in experiment [2] was 32%; in experiment [3], 2%. Moreover, the result in experiment [5], in experiment [6], in experiment [7] and in experiment [8] was inactive.
